Shown are actives, neighbours in structure and some others; about 1.2% of the full set was active somewhere.
GC-A act: GC-A (human) enzyme activation | hit rate 0.14% among 370,000 | HEK293 GC-A cells, cGMP TR-FRET, EC30 ANP; 0% at EC30 ANP, 100% saturating ANP | P16066 | AID 1671463 | activation, % at 10 µM; in the data active = activation above about 40%
GC-B act: GC-B (human) receptor activation; AID 1920062; HEK293-GC-B cells, CNP EC30, cGMP TR-FRET; 0% at EC30 CNP, 100% saturating CNP; hit rate 0.11% among 370,000; activation, % at 10 µM;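 active = activation at 10 µM reaching about 35% in either raw or pattern-adjusted values, limit read from the data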
TLR9-MyD88 block: TLR9-MyD88 interaction inhibition. Q9NR96+Q99836. CHO BLA complementation TLR9-MyD88, CCF4 FRET ratio. inhibition, % at 4.98 µM. hit rate 0.21% among 340,000;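 active = inhibition above the mean over all tested compounds plus 3 SD, cut at about 21% in these data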;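 note: 0% = DMSO only wells and 100% = clavulanate BLA inhibitor control wells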
Neddylation inh: cullin neddylation inhibition; P61081+Q13564; inhibition, % at 25 µM; hit rate 0.58% among 360,000; TR-FRET cullin neddylation, biochemical; in the data active = inhibition above about 36%
TLR4 MyD88 comp: TLR4-MyD88 interaction inhibition in cells; HeLa CL3-4 TLR4/MyD88 BLA complementation, FRET ratio; inhibition, % at 8.4 µM; hit rate 0.18% among 200,000; in the data active = inhibition above about 25%;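 note: 0% = vehicle and 100% = reference inhibitor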
Target sequence (O00206 whole entry, looked up): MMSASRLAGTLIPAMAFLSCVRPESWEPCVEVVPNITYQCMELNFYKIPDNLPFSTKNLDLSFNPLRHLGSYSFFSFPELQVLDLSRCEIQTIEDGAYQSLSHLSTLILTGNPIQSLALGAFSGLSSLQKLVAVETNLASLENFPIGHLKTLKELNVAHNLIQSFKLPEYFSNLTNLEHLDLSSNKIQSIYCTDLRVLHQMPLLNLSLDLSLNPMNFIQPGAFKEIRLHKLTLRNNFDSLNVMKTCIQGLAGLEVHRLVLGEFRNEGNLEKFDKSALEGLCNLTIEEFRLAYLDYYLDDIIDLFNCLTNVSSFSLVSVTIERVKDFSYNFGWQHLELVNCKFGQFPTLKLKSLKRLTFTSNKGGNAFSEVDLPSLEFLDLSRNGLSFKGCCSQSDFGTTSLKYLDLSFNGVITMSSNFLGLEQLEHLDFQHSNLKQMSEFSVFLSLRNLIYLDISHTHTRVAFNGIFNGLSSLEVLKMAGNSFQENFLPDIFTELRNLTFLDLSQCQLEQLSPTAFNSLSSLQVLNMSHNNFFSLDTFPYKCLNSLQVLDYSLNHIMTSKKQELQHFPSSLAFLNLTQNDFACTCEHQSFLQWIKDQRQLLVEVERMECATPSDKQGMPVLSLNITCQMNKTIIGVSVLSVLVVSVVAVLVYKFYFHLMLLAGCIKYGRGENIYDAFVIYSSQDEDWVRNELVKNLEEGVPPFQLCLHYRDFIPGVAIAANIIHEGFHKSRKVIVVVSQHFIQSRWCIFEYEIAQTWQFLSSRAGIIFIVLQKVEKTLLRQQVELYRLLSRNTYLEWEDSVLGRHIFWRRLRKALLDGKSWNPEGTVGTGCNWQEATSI
Target sequence (Q99836 whole entry, looked up): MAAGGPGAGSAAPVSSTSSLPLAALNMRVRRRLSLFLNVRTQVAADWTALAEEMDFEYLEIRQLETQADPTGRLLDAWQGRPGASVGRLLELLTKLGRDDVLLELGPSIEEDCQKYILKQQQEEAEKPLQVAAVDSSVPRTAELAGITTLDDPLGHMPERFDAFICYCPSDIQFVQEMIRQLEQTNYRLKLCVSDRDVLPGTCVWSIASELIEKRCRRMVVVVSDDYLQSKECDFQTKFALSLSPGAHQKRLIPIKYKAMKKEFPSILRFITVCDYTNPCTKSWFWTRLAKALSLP
NOD2 RIPK2 PPI: NOD2-RIPK2 protein interaction inhibition; O43353; CHO BLA complementation NOD2-RIPK2, CCF4 ratio; inhibition, % at 4.98 µM; hit rate 0.38% among 360,000; in the data active = inhibition above about 21%;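 note: 0% = vehicle only and 100% = reference blocker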
Neddyl conf: cullin neddylation inhibition, confirmation; shares compounds with Neddylation inh; TR-FRET cullin neddylation biochemical assay; calls only at 25 µM; hit rate 13% among 1,800; AID 652217; in the data active = inhibition above about 40%;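 note: neddylation substrate is the cullin 1 ring ligase complex with SKP2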
Active calls of the source: *; i = inactive; x = not tested or not shown; + = active, no number.

SMILES	GC-A act	GC-B act	TLR9-MyD88 block	Neddylation inh	TLR4 MyD88 comp	NOD2 RIPK2 PPI	Neddyl conf
Cc1ccc(NC(=O)c2cc3ccccc3cc2O)cc1	10.7	-0.9	-12.2	43.1*	x	2.3	i
N#Cc1nc(-c2ccco2)oc1NCc1ccco1	3.8	9.2	1.3	x	-0.7	-1.4	x
CCN(C(=O)COC(=O)c1cc2ccccc2cc1OC)c1c(N)n(Cc2ccccc2)c(=O)[nH]c1=O	-2.2	5.4	4.8	55.8*	x	-3.7	x
COc1cc(/C=C/c2nnc3c4ccccc4ncn23)cc(OC)c1OC	10.1	5.9	15.8	55.4*	-1.3	-7.1	i
O=C(O)c1ccccc1NS(=O)(=O)c1ccc2c(c1)OCCO2	-1.3	1.9	-5.2	43.4*	-0.2	-5.3	x
Cc1cc(O)ccc1C1(c2ccc(O)cc2C)OC(=O)c2ccccc21	-16.3	-10.2	15.2	0.9	17.5	1.7	x
CCN(CC)c1ccc(C(=O)N/N=C/c2ccc(OC)cc2OC)cc1	-1.9	0.9	-1.6	42.2*	-15.6	-13.6	i
COc1ccc2oc(=O)c(C(=O)NCCc3ccc(OC)c(OC)c3)cc2c1	2.3	-5.2	-2.8	48.2*	x	6.3	i
COCCn1c(=O)[nH]c2cc(C(=O)OC)ccc2c1=O	6.9	3.2	2.6	41.8*	8.2	-1.3	i
NC(=O)c1ccccc1NS(=O)(=O)c1ccc2c(c1)OCCO2	5.0	4.6	-5.9	x	-5.3	-4.4	x
CCS(=O)(=O)Nc1ccc(C2=NN(S(=O)(=O)CC)C(c3cccs3)C2)cc1 (configuration not stated)	-3.3	-0.7	-2.1	44.3*	x	1.4	i
Cc1ccc2nc(NC(=O)c3ccco3)sc2c1	2.2	-1.6	-5.2	33.5	4.3	-6.3	x
Cc1cccc(C)c1NC(=O)C(C1CC1)n1c(=O)c(-c2ccccc2)nc2ccccc21 (configuration not stated)	-2.1	3.3	x	54.9*	x	8.4	+
O=C(NCc1ccco1)C1CCCN(S(=O)(=O)c2ccc([N+](=O)[O-])cc2)C1 (configuration not stated)	2.7	-3.2	x	x	x	x	x
Cc1ccc(-c2c(C(=O)N/N=C/c3ccc4c(c3)OCO4)nnn2-c2nonc2N)cc1	-0.3	-5.5	2.5	49.6*	x	14.4	x
COc1ccc2oc(C(=O)NCC(c3ccco3)N(C)C)c(C)c2c1 (configuration not stated)	-0.5	0.3	-0.3	49.7*	x	-0.1	x
Cc1ccc2nc3ccc(N4CCCCCCC4)nn3c(=O)c2c1	14.1	20.7	-5.2	53.3*	-9.5	-8.0	i
C[C@@H]1COC(=O)[C@@H](CC(=O)OC(C)(C)C)C/C=C\C[C@@H](CC(=O)N[C@H](CO)Cc2ccccc2)C(=O)N1	1.4	-2.7	-3.8	7.1	x	-2.4	x
O=c1c2cc(F)ccc2sn1-c1ccc(F)cc1	x	x	16.4	-19.2	x	19.3	x
CCOC(=O)C1=C(COCCN)NC(C)=C(C(=O)OC)C1c1ccccc1Cl (configuration not stated)	-28.4	-20.9	-8.5	x	x	0.6	x
CN(C)c1cccc(C(=O)OCC(=O)Nc2ccccc2-c2ccccc2)c1	8.5	-0.9	2.8	40.0*	-4.2	-2.9	i
CC[C@@H]1C(c2ccc(F)cc2)=NN(c2ccccc2)[C@H]1C(=O)N1CCOC1=O	-4.0	3.4	-7.0	-123.1	x	0.1	x
CCOC(=O)Nc1ccc2c(c1)Cc1cc([N+](=O)[O-])ccc1-2	16.8	11.1	5.8	-5.5	x	15.4	x
CCCCC(=O)Nc1ccc2c(c1)nc(CCN1CCN(c3ccccn3)CC1)n2C	-2.5	-2.1	-6.8	-1.6	x	1.2	x
COC(=O)C1(F)C(=O)NC(=O)NC1OC (configuration not stated)	5.0	3.9	x	x	x	x	x
SMILES	GC-A act	GC-B act	TLR9-MyD88 block	Neddylation inh	TLR4 MyD88 comp	NOD2 RIPK2 PPI	Neddyl conf
COC(=O)c1cc2c(c3c4ccccc4n(S(=O)(=O)c4cccc(C)c4)c13)C(=O)N(Cc1ccccc1OC)C2	2.8	-1.5	x	x	x	x	x
C[C@H]1[C@@H](OC(=O)NCc2cccs2)CC[C@@]23CCCN2C(=O)CCC[C@@H]13	0.1	-2.6	x	x	x	x	x
CN1CCN(C2CN(C3CCCC3)S(=O)(=O)C2)CC1 (configuration not stated)	3.3	2.3	x	3.0	x	4.0	x
C[C@H](O)[C@@H]1C(=O)N2CCc3c([nH]c4ccccc34)[C@@H]2C[C@@H]1N(C)Cc1ccc(Cl)cc1	13.4	9.6	-6.9	43.9*	x	-6.3	i
N#Cc1ccc(/C=C2\CCCCn3c2nc2cc(C(=O)O)ccc2c3=O)cc1	3.2	3.4	5.0	-13.3	x	4.7	x
COC(=O)N/N=C/c1ccc(OC(=O)/C=C/c2ccco2)cc1	2.3	3.6	x	52.1*	x	-8.5	i
CC1(C)Nc2ccccc2C(=O)N1NC(=O)c1ccccc1	0.0	3.4	-6.4	39.3*	13.3	-5.4	i
Cc1nc([N+](=O)[O-])cn1CC(Cl)Cn1cc([N+](=O)[O-])nc1C	1.0	1.9	x	x	x	x	x
Cc1nn(-c2ccccc2)c2c1C(c1ccc([N+](=O)[O-])cc1)N1C(=N2)C(=O)Nc2ccccc21 (configuration not stated)	-8.4	-6.5	5.3	-9.7	5.3	-4.3	x
Oc1ccccc1C=NNc1nc2ccccc2s1	1.1	-7.3	-8.4	38.8*	x	-4.2	i
N#CC(=Cc1ccncc1)c1ccccc1	-1.2	-0.9	-7.7	-16.1	x	8.9	x
COc1ccc(C(=O)NC2CC3CCCC(C2)N3Cc2ccccc2)cc1 (configuration not stated)	-4.0	10.2	-7.1	-2.4	x	3.2	x
CCOC(=O)C1CCc2c(ccc3ccccc23)N1CCC#N (configuration not stated)	-11.8	-5.3	4.2	46.7*	x	0.6	x
COc1ccc(NC(=O)CN(C)C(=O)/C=C/c2cn(-c3ccccc3)nc2-c2cccs2)cc1	-0.7	2.9	-8.8	44.3*	x	2.8	i
CCOC(=O)C1CCCN(C(=O)c2cc3cc(OC)c(OC)cc3[nH]2)C1 (configuration not stated)	-1.0	-0.8	-2.9	42.5*	x	1.4	x
COc1ccc(S(=O)(=O)N2c3cc(Cl)ccc3Oc3nc4ccccc4nc32)cc1	-5.6	-2.9	-7.9	27.6	-4.0	-5.4	x
COCCNc1c2c(c(C#N)c3nc4ccccc4n13)CCCC2	5.7	4.7	-0.4	52.7*	8.8	-3.3	+
